Measurements from PubChem BioAssay (NCATS).
Where “and” joins values, the source holds several entries; their conditions need not be identical. Equal values may be shown once. Inconclusive results are not listed. Where a call stands in place of a potency, no number is given. Values without a mark were called inactive. Calls of active or inactive are those of the source. Calls follow the shape of the dose curve; as a rule, active = well fitted curve in the direction sought with a large enough effect; inconclusive = small, poorly fitted or top-dose-only effect, or another doubt; inactive = no such curve, though single readings can be large; an effect the other way counts as inactive or inconclusive. Where a SMILES comes first, the peptide text is derived from it. Bridges are numbered along the chain shown (N, C = ends). [ ]: non-standard residue; d: D form. The star is where a group is joined. X1 = CCC(C)C(N)C1=NC(C(=O)*)CS1; dOrn = NCCC[C@@H](N)C(=O)O

How the values were obtained:
[1] = molecular target: Cytochrome P450 3A7 (Homo sapiens) (UniProt P24462); assay: Cytochrome P450 family 3 subfamily A member 7 (CYP3A7) small molecule antagonists: luciferase biochemical qHTS assay (AID 1963596); conditions: P450-Glo CYP3A7 enzyme luminescence, 1 h; series mostly up to 57.4 µM; also: nearly all actives have a fitted effect of over 40% in size
Sequence of Cytochrome P450 3A7 (Homo sapiens) (P24462 whole entry, looked up): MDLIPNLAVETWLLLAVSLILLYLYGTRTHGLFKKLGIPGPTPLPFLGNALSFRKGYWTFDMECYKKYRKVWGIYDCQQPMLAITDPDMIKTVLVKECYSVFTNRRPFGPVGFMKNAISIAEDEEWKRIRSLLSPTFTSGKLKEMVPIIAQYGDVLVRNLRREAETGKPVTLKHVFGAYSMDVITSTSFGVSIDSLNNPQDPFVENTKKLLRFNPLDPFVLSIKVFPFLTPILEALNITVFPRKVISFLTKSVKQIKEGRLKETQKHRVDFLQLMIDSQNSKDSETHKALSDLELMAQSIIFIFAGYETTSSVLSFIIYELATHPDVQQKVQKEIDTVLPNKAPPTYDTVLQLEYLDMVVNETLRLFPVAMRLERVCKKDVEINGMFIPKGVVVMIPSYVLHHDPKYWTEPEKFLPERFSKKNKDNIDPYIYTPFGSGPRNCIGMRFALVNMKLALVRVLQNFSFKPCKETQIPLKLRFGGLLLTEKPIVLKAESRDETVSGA
Method in brief: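 Compounds were screened in qHTS format for interference with CYP3A7 turnover of a proluciferin substrate. Reactions ran 1 h at room temperature after NADPH regeneration solution was added, then luciferin product was detected by luminescence.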

[2] = Viability qHTS for spleen associated tyrosine kinase inhibitor (SYKi) naive MV4-11 cells (AID 1963823); conditions: MV4-11 AML viability, CellTiter-Glo luminescence, 72 h; series mostly up to 45 µM; also: nearly all actives have a fitted effect of over 40% in size; also: potency is read from the fitted curve at half-maximal effect
Method in brief: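 SYK inhibitor-naive MV4-11 cells, 500 per well, exposed to compounds for 72 hr at 37 C, 5% CO2. Viability read as CellTiter-Glo luminescence after 10 min at room temperature.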

[3] = Viability qHTS for spleen associated tyrosine kinase inhibitor (SYKi) drug resistant MV4-11 cells (AID 1963824); conditions: SYKi-resistant MV4-11 viability, CellTiter-Glo, 72 h; series mostly up to 45 µM; also: nearly all actives have a fitted effect of over 35% in size; also: potency is read from the fitted curve at half-maximal effect
Method in brief: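 SYK-inhibitor-resistant MV4-11 AML cells were seeded at 500 per well onto compound and cultured 72 hours (37 °C, 5% CO2). CellTiter-Glo was then added, and after 10 min at room temperature, luminescence gave viability.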

[4] = Cellular viability qHTS for adrenocortical cancer (ACC) cell line SW-13 (AID 1963989); conditions: SW-13 ACC cells viability, CellTiter-Glo, 48 h; activity (max response): hits give low values; also: nearly all actives have a fitted effect of over 65% in size; also: potency is read from the fitted curve at half-maximal effect;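 as to activity (max response): cells grown in serum-free medium with ITS supplement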
Method in brief: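 SW-13 cells in ITS-supplemented serum-free DMEM were plated overnight, then exposed for 48 h at 37C to compound titrations (up to 46 uM final). Viability was read by CellTiter-Glo luminescence; four-parameter logistic fits gave IC50 and efficacy.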

[5] = Cellular viability qHTS for adrenocortical cancer (ACC) cell line NCI-H295R (AID 1963990); conditions: CellTiter-Glo ATP luminescence, 48 h; series mostly up to 46.1 µM; also: nearly all actives have a fitted effect of over 60% in size; also: potency is read from the fitted curve at half-maximal effect
Method in brief: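 Luminescent ATP read-out (CellTiter-Glo, 20 min RT) after 48 h drug exposure of NCI-H295R cells; a titration up to 46 uM final. Data normalized to doxorubicin (100% inhibition) and DMSO (0%); 4-parameter fit gives IC50, max response.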

SMILES | Potency [1] | Potency [2] | Potency [3] | activity (max response) [4] | Potency [5] | Potency [4] | activity change, negative = inhibition [1] | viability (% of control) [2] | viability, % of control [3] | activity change, negative = viability loss [5]
CC(=O)Nc1ccn(C2COC(COC(=O)c3ccccc3)O2)c(=O)n1 (stereo not given) | inactive | 2.31 µM (active) | 1640 nM (active) | -9.44% | inactive | – | – | – | – | –
O=C(OCc1ccccc1)c1ccccc1 | inactive | inactive | inactive | -7.64% | inactive | – | – | – | – | –
CC(=O)Oc1ccc(C)cc1 | inactive | inactive | inactive | 6.29% | inactive | – | – | – | – | –
C=CCN1CCc2nc(N)sc2CC1 | inactive | inactive | inactive | 1.2% | inactive | – | – | – | – | –
Cc1ccc(S(=O)(=O)NC(=O)NC2CCCCC2)cc1 | inactive | inactive | inactive | 8.41% | inactive | – | – | – | – | –
CCn1cc(C(=O)O)c(=O)c2cnc(N3CCNCC3)nc21 | inactive | inactive | 2990 nM (active) | 3.41% | inactive | – | – | – | – | –
CCC(C)C(N)C1=NC(C(=O)N[C@@H](CC(C)C)C(=O)N[C@H](CCC(=O)O)C(=O)N[C@H](C(=O)N[C@H]2CCCCNC(=O)[C@H](CC(N)=O)NC(=O)[C@@H](CC(=O)O)NC(=O)[C@H](Cc3cnc[nH]3)NC(=O)[C@@H](Cc3ccccc3)NC(=O)[C@H]([C@@H](C)CC)NC(=O)[C@@H](CCCN)NC2=O)[C@@H](C)CC)CS1 (stereo not given in full) (X1-L[dE]IK[dOrn]I[dF]H[dD]N; lactam 4-C) | inactive | inactive | inactive | -8.42% | inactive | – | – | – | – | –
O=C(O)CCCCCCCC(=O)O | inactive | inactive | inactive | 10.6% | inactive | – | – | – | – | –
CCCCNc1ncc(-c2ccc(CN3CCOCC3)cn2)c(NC2CCC(O)CC2)n1 (stereo not given) | inactive | 31.7 nM (active) and 57.4 nM (active) | 91 nM (active) | -11.9% | inactive | – | – | – | – | –
Cc1nc(-c2ccc(Cl)cc2)oc1COC(C)(C)C(=O)O | inactive | inactive | inactive | -4.84% | inactive | – | – | – | – | –
CC1(C)OC(=O)NC1=O | inactive | inactive | inactive | 15.1% | inactive | – | – | – | – | –
CCN1CCCC1=O | inactive | inactive | inactive | 9.62% | inactive | – | – | – | – | –
CCN1CCCC1CN (stereo not given) | inactive | inactive | inactive | -2.8% | inactive | – | – | – | – | –
O=C1O[C@H]([C@@H](O)CO)C(O)=C1O | inactive | inactive | inactive | 0.904% | inactive | – | – | – | – | –
CCN(CC)CC(=O)Nc1c(C)cccc1C(=O)OC | inactive | inactive | inactive | -5.08% | inactive | – | – | – | – | –
CCCN(CCC)S(=O)(=O)c1ccc(C(=O)O)cc1 | inactive | inactive | inactive | 9.34% | inactive | – | – | – | – | –
CCC(=O)Nc1ccc(O)cc1 | inactive | inactive | inactive | 0.747% | inactive | – | – | – | – | –
Cc1cccc(C)c1NC(=O)c1ccccc1C(=O)O | inactive | inactive | inactive | 8.06% | inactive | – | – | – | – | –
CCCCS(=O)(=O)N[C@@H](Cc1ccc(OCCCCC2CCNCC2)cc1)C(=O)O | inactive | inactive | inactive | 11.9% | inactive | – | – | – | – | –
CCOc1cc(NC(C)=O)ccc1C(=O)OC | inactive | inactive | inactive | 1.95% | inactive | – | – | – | – | –

SMILES | Potency [1] | Potency [2] | Potency [3] | activity (max response) [4] | Potency [5] | Potency [4] | activity change, negative = inhibition [1] | viability (% of control) [2] | viability, % of control [3] | activity change, negative = viability loss [5]
CC(C)CCCC(C)CCCC(C)CCCCC(C)CCCC(C)CCCC(C)C (stereo not given) | inactive | inactive | inactive | 6.76% | inactive | – | – | – | – | –
O=C1CC[C@@H](C(=O)O)N1 | inactive | 0.0015 µM (active) | inactive | -6.66% | inactive | – | – | – | – | –
CNCc1ccc(C)c(NC(=O)c2ccc(Nc3nc(-c4ccccc4)c4ccccc4n3)cc2)c1 | inactive | 7.42 µM (active) | 7420 nM (active) | – | 6310 nM (active) | 28200 nM (active) | – | – | – | –
Cc1c(C(=O)NCCO)[n+](=O)c2ccccc2n1[O-] | inactive | inactive | inactive | 7.59% | inactive | – | – | – | – | –
OC[C@@H](O)[C@@H](O)[C@H](O)[C@H](O)CO | inactive | inactive | inactive | -5.63% | inactive | – | – | – | – | –
NC(Cc1ccc(Cl)cc1)C(=O)O (stereo not given) | – | – | – | -3.09% | – | – | -2.28% [at 0.91 µM] | 87.6% [at 0.588 µM] | 93.1% [at 0.588 µM] | -11% [at 0.587 µM]
CC(=O)Nc1ncc([N+](=O)[O-])s1 | inactive | inactive | inactive | 10.5% | inactive | – | – | – | – | –
CN=C(NC#N)Nc1ccc(C2=NNC(=O)CC2C)cc1 (stereo not given) | inactive | inactive | inactive | -6.43% | inactive | – | – | – | – | –
O=C(O)[C@H](CC(=O)N1C[C@H]2CCCC[C@H]2C1)Cc1ccccc1 | inactive | inactive | inactive | 1.52% | inactive | – | – | – | – | –
NC(CS)C(=O)O (stereo not given) | inactive | inactive | inactive | 12.6% | inactive | – | – | – | – | –
CN1[C@@H]2CC[C@H]1CC(OC(=O)c1c[nH]c3ccccc13)C2 (stereo not given in full) | inactive | inactive | inactive | -7.55% | inactive | – | – | – | – | –
CCOC(=O)c1ccccc1O | inactive | inactive | inactive | -1.17% | inactive | – | – | – | – | –
Nc1ccc(C(=O)O)cc1 | inactive | inactive | inactive | 6.83% | inactive | – | – | – | – | –
Cn1c(=O)c2[nH]cnc2n(C)c1=O | inactive | inactive | inactive | -5.93% and 14.5% | inactive | – | – | – | – | –
CC(C)(C)NCC(O)COc1cccc2c1CCC(=O)N2 (stereo not given) | inactive | inactive | inactive | 3.97% | inactive | – | – | – | – | –
O=C(O)Cn1cnnn1 | inactive | inactive | inactive | 12.6% | inactive | – | – | – | – | –
CN(C)CCN1C(=O)c2ccccc2N(C)c2ccccc21 | inactive | inactive | inactive | -13.1% | inactive | – | – | – | – | –
C=CCc1ccc(O)c(OC)c1 | inactive | inactive | inactive | 6.59% | inactive | – | – | – | – | –
NS(=O)(=O)c1ccc(NC(=O)CCC(=O)O)cc1 | inactive | inactive | inactive | 4.28% | inactive | – | – | – | – | –
